The supplement of paper PMC6555819

Columns and labels:
Assay in all cases: PBM binding z-score (relative to random genomic background probes); higher = stronger binding; sequences stand for … in GC…GCGATTGACAGCGTAGAATGAAGG
[1] = test system: PPARg:RXRa DBDmut IVT, anti-RXR (DBD mutation: RXRa K156A/R161A, NR concentration 270 nM, RXRa partner concentration 90 nM)
Summary of the method: (§1)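 Probes were double-stranded and carried 34-nt variable regions with direct-repeat seeds, single-nucleotide variants, half-site ablations and random human genomic background sequences, printed on custom Agilent 4×180K protein-binding microarrays. Arrays were incubated 1 h with ligand-free nuclear receptor dimers in PBS pH 7.4, 2% milk, 0.02% Triton X-100, 1 mM DTT, 0.2 mg/mL BSA and 0.4 mg/ml salmon testes DNA. Antibodies against each partner (one per run) detected binding, and scanned fluorescence was regression-normalized. Binding z-scores use the random background probes as reference.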

[2] = test system: PPARg:RXRa IVT, anti-PPARg (NR concentration 270 nM, RXRa partner concentration 90 nM)
Summary of the method: as §1

[3] = test system: PPARg DBDmut:RXRa IVT, anti-PPARg (DBD mutation: PPARg1 K132A/R137A, NR concentration 270 nM, RXRa partner concentration 90 nM)
Summary of the method: as §1

[4] = test system: PPARg DBDmut IVT, anti-PPARg (DBD mutation: PPARg1 K132A/R137A, NR concentration 270 nM)
Summary of the method: as §1

[5] = test system: PPARg homodimer (NR concentration 180 nM)
Summary of the method: as §1

[6] = test system: PXR:RXRa (NR concentration 270 nM, RXRa partner concentration 90 nM)
Summary of the method: as §1

[7] = test system: PXR homodimer (NR concentration 270 nM)
Summary of the method: as §1

[8] = test system: RARa:RXR (NR concentration 270 nM, RXRa partner concentration 90 nM)
Summary of the method: as §1

[9] = test system: RARa homodimer (NR concentration 270 nM)
Summary of the method: as §1

[10] = test system: RARb:RXRa (NR concentration 270 nM, RXRa partner concentration 90 nM)
Summary of the method: as §1

[11] = test system: RARb homodimer (NR concentration 270 nM)
Summary of the method: as §1

[12] = test system: RARg:RXRa (NR concentration 270 nM, RXRa partner concentration 90 nM)
Summary of the method: as §1

[13] = test system: RARg homodimer (NR concentration 270 nM)
Summary of the method: as §1

[14] = test system: RXRa DBDmut IVT, anti-RXR (DBD mutation: RXRa K156A/R161A, NR concentration 90 nM)
Summary of the method: as §1

[15] = test system: RXRa homodimer (NR concentration 180 nM)
Summary of the method: as §1

[16] = test system: THRa:RXRa (NR concentration 90 nM, RXRa partner concentration 90 nM)
Summary of the method: as §1

[17] = test system: THRa homodimer (NR concentration 90 nM)
Summary of the method: as §1

[18] = test system: VDR homodimer (NR concentration 270 nM)
Summary of the method: as §1

Sequence	PBM binding z-score [1]	PBM binding z-score [2]	PBM binding z-score [3]	PBM binding z-score [4]	PBM binding z-score [5]	PBM binding z-score [6]	PBM binding z-score [7]	PBM binding z-score [8]	PBM binding z-score [9]	PBM binding z-score [10]	PBM binding z-score [11]	PBM binding z-score [12]	PBM binding z-score [13]	PBM binding z-score [14]	PBM binding z-score [15]	PBM binding z-score [16]	PBM binding z-score [17]	PBM binding z-score [18]
ATATGTAGGTTAGCTCGGGTCATTCAGACTAGGC	6.41	6.32	1.69	1.22	2.02	4.79	1.22	3.11	0.826	2.09	2.89	2.48	2.04	0.986	3.02	4.98	2.7	2.6
GATACAGGGTCAGCTAGAGCCCAGAGTATGGAAA	0.771	2.13	-0.422	-0.697	1.06	1.83	-0.197	2.74	-0.316	3.81	2.3	4.4	4.33	1.25	4.08	2.43	0.0746	0.264
TAGCCTAGGTCATATCGGGCCAGTATACGCTATA	1.18	2.19	0.112	0.0699	0.54	2.18	0.0831	1.92	-0.618	3.37	2.44	3.33	3.95	1.17	2.49	4.54	0.783	0.939
TCTAGTTGGTCACGGAGGTCAAACACGACGGGTA	2.37	3.95	0.658	0.77	3.43	5.11	2.87	5.16	1.13	3.9	4.53	5.24	5.02	1.28	5.47	3.78	2.02	3.62
TCGAGTTGGTCAAAGGTCACACACTCGAAATGCG	1.75	5.88	1.98	1.49	8.37	6.29	1.41	7.61	4	4.9	4.92	6.93	5.89	2.1	8.01	3.94	1.19	2.78
CCAACTAGGTCAAGAGGTCAAAGTCCGCTTCCCG	8.09	8.02	4.07	5.47	8.09	6.37	2.79	8.12	3.13	5.34	5.51	8.12	7.31	2.99	8.12	4.24	2.47	4.94
TCTTGTAGATCAAAGGTTATGAAAGCCGAAGCCT	2.32	3.32	0.577	0.452	1.12	1.88	0.0149	3.07	-0.114	1.79	1.25	1.65	0.684	0.966	3.08	1.46	-0.27	0.204
CCTACTGGCCCACGAAAGGTCATTGATTCAGTGA	-0.126	0.861	-0.814	-1.14	3	5.2	1.92	5.64	2.79	3.94	4.47	4.32	3.95	0.693	4.79	3.02	1.16	2.69
TAGCCTAGGTCAGATCGGGCCATTATACGCTATA	0.579	1.34	-0.598	-0.774	0.357	2.69	-0.448	1.33	-0.736	2.84	2.15	2.48	3.68	-0.0922	1.36	4.25	0.543	-0.154
GGTACAGGGTCAAGGCCAGAGTACGCGTATTGAT	1.42	3.96	0.368	0.441	2.35	3.98	0.674	4.77	0.889	4.63	3.76	5.41	5.03	1.78	5.91	3.58	1.26	2.94
CCAGACAGGGGAAAGGTAACTCAGTCTGGTACGC	-0.0945	0.279	-0.482	-1.01	0.356	0.0184	-0.106	0.15	-0.374	0.202	0.183	0.177	-0.0948	-0.138	0.529	0.146	0.0595	-0.41
CCTACTGGGCCATTCAGTGGTCATTGATCATATG	3.99	3.43	-0.19	-0.875	-0.524	-0.597	-0.649	-0.725	-0.259	0.368	0.199	0.241	0.159	-0.408	-0.279	-0.329	-0.878	-0.288
TCATAAAGGTAAATGCTAGGTGAAAGTCCGATCT	3.32	1.59	0.692	0.518	1.01	0.647	0.218	1.36	0.932	1.04	0.719	1.03	0.541	1.87	1.05	2.03	0.511	0.333
CTCGAAAGGTCGGTTGAGGTGAGTATTCGGATAA	0.311	0.955	-0.267	0.135	1.02	3.05	-0.0873	2.04	0.255	3.25	2.52	2.59	2.91	1.01	2.25	4.98	1.25	0.522
